tested on: HepG2; experiment: GSK_TCMDC: Percent inhibition of human HepG2 cell line. Test compounds present at 10uM.; format: functional

SMILES	Inhibition [%]
COc1ccc(-c2cnc(N)c(-c3ccc(C(N)=O)cc3)c2)cc1OC	11
COc1cc(Cc2cnc(N)nc2N)ccc1OCc1ccc(NC(C)=O)cc1	9
Cc1cc(N2CCCN(C)CC2)nc(Nc2ccc(Br)cc2)n1	8
COC(=O)c1cccc(CNCc2cccc(-c3cccc(-c4nc5cccc(C)c5[nH]4)c3)c2)c1.O=C(O)C(F)(F)F	0
O=C(Nc1nccs1)c1cn(-c2ccccc2)nc1-c1ccc(Cl)s1	9
Cc1cccc(OC(C)C(=O)Nc2cc(C(F)(F)F)ccc2N2CCOCC2)c1 (stereo not given)	2
O=C(NCc1cccc(OC(F)(F)F)c1)c1cnc2c(c1)nc(-c1c[nH]c(-c3ccccc3)n1)n2CCc1c[nH]cn1	0
CCc1n[nH]c(C(=O)NC2CCN(CC3(c4ccc(OC)cc4)CCCCC3)CC2)c1C	2
CCC(C)(C)NC(=O)C(c1cccc(OC)c1)N(C(=O)CNC(=O)c1cccs1)c1ccc2c(c1)OCCO2 (stereo not given)	0
CC(C)COc1ccc(Cl)cc1Cc1ccc(-c2nc3c(F)cccc3[nH]2)o1	15
COc1ccc(CNC2CCN(C)CC2)cc1-c1ccc(S(=O)(=O)NCCc2ccccn2)cc1.O=C(O)C(F)(F)F	13
CC(C)CNCc1ccc(-c2ccc(CNC3CCN(Cc4ccccc4)CC3)cc2)cc1.O=C(O)C(F)(F)F	16
O=C(C=Cc1ccc(Cl)c(Cl)c1)NC1CCN(CCc2ccccc2)CC1.O=C(O)C(F)(F)F	6
Cn1nc(-c2cccc(CN[C@@H]3CCc4ccc(O)cc43)c2)c2cnc(NCCCN3CCCC3)nc21	9
O=C(Nc1cccc(-c2cccc(-c3nc4cc(F)ccc4[nH]3)c2)c1)c1ccncc1	28
Cl.N#Cc1ccc2c(c1)CCN(CCC1CCC(NC(=O)/C=C/c3c[nH]c4ccc(F)cc34)CC1)CC2 (stereo not given)	18
Cc1cccc(C)c1OC(=O)CSc1nnc(-c2ccccc2O)o1	11
N#Cc1ccc(-c2ccc(C(=O)NCCCCN3CCC(c4cn(CCO)c5ccccc45)CC3)cc2)cc1	23
O=C(Nc1ccc(F)cc1)NC1CCN(c2ccnc3cc(Cl)ccc23)C1.O=C(O)C(F)(F)F (stereo not given)	17
CCC1CN2CCc3c([nH]c4ccccc34)[C@@H]2C[C@@H]1CC1NCCc2cc(OC)c(OC)cc21.Cl (stereo not given in full)	33

SMILES	Inhibition [%]
Cl.OC(c1cccc(OCc2ccccc2)c1)C1CN(CCc2ccccc2)CCC1(O)c1ccccc1 (stereo not given)	7
CN(C)c1ccc(CN2CCC(CNC(=O)c3cc(-c4ccccc4F)cs3)C2)cc1.O=C(O)C(F)(F)F (stereo not given)	35
CS(=O)(=O)O.O=[N+]([O-])c1ccc(CNCCCCCCNCc2ccc([N+](=O)[O-])c3ccccc23)c2ccccc12	88
CCNc1cc(C(=O)N[C@@H](Cc2ccccc2)[C@H](O)CNC2CCC(C)(C)CC2)cc(N2CCCCS2(=O)=O)c1.Cl	1
Cc1ccc(F)cc1S(=O)(=O)NCC(C)c1ccc(NC(=O)Nc2cccc(F)c2)cc1 (stereo not given)	20
O=C(Nc1ccc(F)cc1F)NC1CCN(CCCCCNC(=O)C2CC2c2ccc(Cl)c(Cl)c2)CC1 (stereo not given)	41
CCNc1cc(C(=O)N[C@@H](Cc2ccccc2)[C@H](O)CNCCC(C)c2ccccc2)cc(N2CCCC2=O)c1.O=C(O)C(F)(F)F (stereo not given in full)	0
O=C(O)C(F)(F)F.O=c1ccc2ccc(F)c3c2n1CC3CN1CCC(NCc2cccc(-c3ccccc3F)c2)CC1 (stereo not given)	29
CN(C)c1ccc(-c2ccc(C(=O)NC3CCN(Cc4cccc(C(F)(F)F)c4)CC3)s2)cc1.O=C(O)C(F)(F)F	35
O=C(/C=C/c1ccc(Cl)c(Cl)c1)NCCCCN1CCCN(C(=O)Nc2cc(Cl)cc(Cl)c2)CC1	21
Cc1cccc2nc(-c3ccc(-c4cccc(NC(=O)CCc5c[nH]cn5)c4)cc3)[nH]c12	13
COC(=O)c1cc(/C(C)=N/Nc2nc3ccccc3[nH]2)ccc1O	9
CCCCCc1cc(OC(C)=O)c2c(c1)OC(C)(C)C=C2C1=CCN(Cc2ccccc2)CC1.O=C(O)/C=C/C(=O)O	14
COc1cc(C=Cc2ccc3ccccc3n2)cc(Br)c1OCC(=O)N(C)C	28
C=CCN1C(=O)c2[nH]nc(-c3cc(C)c(C)cc3O)c2C1c1cccc(Br)c1 (stereo not given)	0
CCCC(C)NC(=O)[C@H]1CNCCN1C(=O)CCCc1ccccc1.O=C(O)C(F)(F)F (stereo not given in full)	47
CCCc1cc(N2CCC(N3CCCC3)CC2)nc(Nc2ccc(OC)cc2)n1	15
CC(C)COc1ccc(Cl)cc1Cc1ccc(-c2nc3cc(CCN4CCCC4)ccc3[nH]2)o1.Cl	34
Cc1ccccc1/N=C1\NC(=S)N(c2cccc(C(F)(F)F)c2)C12CCC(C(C)(C)C)CC2 (stereo not given)	9
Cc1nnsc1C(=O)Nc1cccc(-c2cccc(-c3nc4ccccc4[nH]3)c2)c1	14

— ChEMBL document CHEMBL1157539, “Thousands of chemical starting points for antimalarial lead identification” (Nature, 2010)
